Results on eight molecules are retold here after PubChem BioAssay (NCI).

Where “and” joins values, the source holds several entries; their conditions need not be identical. Equal values may be shown once. Compounds without any hit were thinned out: in the full panel of roughly 83,000, 20% have a hit.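 Treatment: one concentration, 48 hours, 96-well format. Scoring: percent growth, with anything below 10 considered active.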 Calls of active or inactive are those of the source.

Some test systems named below: HCT-15 colon; HT29 colon; SNB-75 CNS; U251 CNS; PC-3 prostate; SK-MEL-5 melanoma; UACC-62 melanoma; LOX IMVI melanoma; SK-MEL-2 melanoma; SN12C renal; UO-31 renal; TK-10 renal; ACHN renal; CAKI-1 renal; A498 renal; CCRF-CEM leukemia; MOLT-4 leukemia; SNB-19 CNS; SK-MEL-28 melanoma; EKVX NSCLC.
Holding throughout (assay): NCI-60 one-dose screen, 48 h (100 = growth as untreated, 0 = no growth, -100 = all killed)
What all share (settings): 10 µM unless noted

As for `COc1cc(NS(C)(=O)=O)ccc1Nc1c2ccccc2nc2c(C)cccc12`, the growth is 7.59% (active) and 0.251% (active) in the experiment with HCT-15 colon; -36.8% (active) and 0.935% (active) in the experiment with HT29 colon; -7.95% (active) and -6.77% (active) in the experiment with SNB-75 CNS; -3.95% (active) and -7.3% (active) in the experiment on U251 CNS; 17.8% (inactive) and 28.4% (inactive) in the experiment with PC-3 prostate; -29.9% (active) and 2.9% (active) with SK-MEL-5 melanoma. Moreover, the growth with UACC-62 melanoma is 1.52% (active) and 23.3% (inactive); in the experiment with LOX IMVI melanoma, -49.9% (active) and -3.55% (active); in the experiment with SK-MEL-2 melanoma, 20.4% (inactive) and 44.2% (inactive); with SN12C renal it was -8.74% (active) and 6.11% (active); in the experiment on UO-31 renal it was -22.1% (active) and -17.6% (active); with TK-10 renal, -39.5% (active) and -35.3% (active). Further, the growth in the experiment on ACHN renal is -60.1% (active) and -56.2% (active); with CAKI-1 renal, -35.7% (active) and -10.5% (active); with A498 renal, -44% (active) and -27.8% (active); with CCRF-CEM leukemia, -11% (active); in the experiment with MOLT-4 leukemia, -12.1% (active) and -13.6% (active).

Take `COc1ccc2cc3[n+](cc2c1OC)CCc1cc2c(cc1-3)OCO2`: the growth was 93.8% (inactive) and 74.1% (inactive) in the experiment with HT29 colon; 85.5% (inactive) and 81% (inactive) in the experiment on SNB-75 CNS; 38.6% (inactive) and 42.2% (inactive) in the experiment on SNB-19 CNS; 25.2% (inactive) and 28.7% (inactive) with U251 CNS; 60.1% (inactive) and 60.6% (inactive) with PC-3 prostate; 7.33% (active) and 24.3% (inactive) in the experiment on SK-MEL-5 melanoma. For the same molecule, the growth in the experiment with UACC-62 melanoma is 54.8% (inactive) and 64.9% (inactive); in the experiment on LOX IMVI melanoma it was 83.6% (inactive) and 86.5% (inactive); with SK-MEL-28 melanoma, 94% (inactive); in the experiment on SK-MEL-2 melanoma it was 90.7% (inactive) and 104% (inactive); with SN12C renal, 30.2% (inactive) and 49.2% (inactive); in the experiment with UO-31 renal, 76.3% (inactive) and 84.2% (inactive). In addition, the growth in the experiment on TK-10 renal is 137% (inactive) and 98.3% (inactive); in the experiment on ACHN renal it was 91.2% (inactive); in the experiment on CAKI-1 renal it was 81.7% (inactive) and 89.8% (inactive); with A498 renal, 86.8% (inactive) and 90.8% (inactive); in the experiment with CCRF-CEM leukemia, 70.8% (inactive) and 67% (inactive); with MOLT-4 leukemia it was 66% (inactive) and 54.8% (inactive).

As to `Nc1ccccc1Nc1ccccc1`, the growth in the experiment with HCT-15 colon is 86.8% (inactive) and 83.1% (inactive); in the experiment with HT29 colon, 118% (inactive) and 97.4% (inactive); in the experiment on SNB-75 CNS it was 106% (inactive) and 90.7% (inactive); with U251 CNS, 89.3% (inactive) and 86.7% (inactive); in the experiment with PC-3 prostate, 87.6% (inactive) and 91.7% (inactive); with SK-MEL-5 melanoma it was 89.5% (inactive) and 94.7% (inactive). In addition, the growth in the experiment on UACC-62 melanoma is 98.8% (inactive) and 99.3% (inactive); with LOX IMVI melanoma it was 85.1% (inactive) and 87% (inactive); in the experiment on SK-MEL-28 melanoma, 109% (inactive) and 101% (inactive); with SK-MEL-2 melanoma, 133% (inactive) and 78.1% (inactive); in the experiment with EKVX NSCLC, 96.4% (inactive); with SN12C renal, 70% (inactive) and 72.6% (inactive). Further, the growth in the experiment with TK-10 renal is 111% (inactive) and 88.4% (inactive); with ACHN renal, 85.5% (inactive) and 75.2% (inactive); with CAKI-1 renal, 73.3% (inactive); with A498 renal, 105% (inactive); in the experiment on CCRF-CEM leukemia, 31.8% (inactive) and 25.3% (inactive); in the experiment with MOLT-4 leukemia, 53.5% (inactive) and 88.3% (inactive).

`CCN(CC)CCCC(CNc1ccnc2cc(Cl)ccc12)c1ccc(Cl)cc1` (centres undefined): the growth is 3.38% (active) and -5.84% (active) with HT29 colon; -76.2% (active) and -39.9% (active) with SNB-75 CNS; 2.34% (active) and 92.4% (inactive) with SNB-19 CNS; -71.9% (active) and -57.4% (active) with U251 CNS; 34.2% (inactive) and 19.3% (inactive) with PC-3 prostate; -92.8% (active) and -96.9% (active) in the experiment with SK-MEL-5 melanoma. Moreover, the growth in the experiment with UACC-62 melanoma was -77.6% (active) and 97.7% (inactive); in the experiment on LOX IMVI melanoma it was -85.5% (active) and -13% (active); in the experiment with SK-MEL-28 melanoma it was -83.7% (active) and -85.7% (active); in the experiment with SK-MEL-2 melanoma, -56.2% (active) and -67.7% (active); with EKVX NSCLC, -3.66% (active) and 12.1% (inactive); in the experiment on SN12C renal, -3.18% (active) and 84.7% (inactive). Besides, the growth in the experiment on UO-31 renal is -91.5% (active) and -65.7% (active); with TK-10 renal it was -76.7% (active) and 14.7% (inactive); in the experiment on ACHN renal, -80.7% (active) and 2.15% (active); in the experiment with CAKI-1 renal, -64.4% (active) and -63.6% (active); with A498 renal it was 42.3% (inactive) and -81.8% (active); in the experiment with CCRF-CEM leukemia, -17.5% (active) and -46.6% (active). The growth in the experiment on MOLT-4 leukemia is -18% (active) and -51.4% (active).

With `CC(C(=O)O)n1cc(C#N)c(=O)[nH]c1=O` (centres undefined), the growth is 104% (inactive) and 102% (inactive) in the experiment with HCT-15 colon; 110% (inactive) and 104% (inactive) with HT29 colon; 83.7% (inactive) and 76.9% (inactive) in the experiment with SNB-75 CNS; 111% (inactive) and 107% (inactive) in the experiment with U251 CNS; 95.3% (inactive) in the experiment with PC-3 prostate; 105% (inactive) and 102% (inactive) with SK-MEL-5 melanoma. Also, the growth with UACC-62 melanoma is 103% (inactive) and 99.7% (inactive); in the experiment with LOX IMVI melanoma it was 110% (inactive) and 98.6% (inactive); in the experiment with SK-MEL-28 melanoma, 110% (inactive); in the experiment on SK-MEL-2 melanoma, 120% (inactive) and 102% (inactive); in the experiment on EKVX NSCLC, 95.6% (inactive) and 110% (inactive); with SN12C renal, 98.6% (inactive) and 96.1% (inactive). In addition, the growth is 112% (inactive) and 110% (inactive) with TK-10 renal; 100% (inactive) and 96.5% (inactive) with ACHN renal; 86.5% (inactive) and 93.1% (inactive) with CAKI-1 renal; 107% (inactive) with A498 renal; 91.6% (inactive) and 103% (inactive) in the experiment on CCRF-CEM leukemia; 90% (inactive) and 107% (inactive) in the experiment with MOLT-4 leukemia.

For the molecule `O=[N+]([O-])c1ccc(Oc2ccccc2)cc1`, the growth in the experiment on HCT-15 colon is 123% (inactive) and 104% (inactive); with HT29 colon, 113% (inactive) and 103% (inactive); with SNB-19 CNS it was 97% (inactive) and 114% (inactive); with U251 CNS, 102% (inactive) and 105% (inactive); in the experiment on PC-3 prostate, 81.9% (inactive) and 88.4% (inactive); with SK-MEL-5 melanoma it was 109% (inactive) and 108% (inactive). Besides, the growth was 107% (inactive) and 106% (inactive) with UACC-62 melanoma; 95.3% (inactive) and 99.3% (inactive) with LOX IMVI melanoma; 108% (inactive) in the experiment on SK-MEL-28 melanoma; 112% (inactive) and 117% (inactive) in the experiment on SK-MEL-2 melanoma; 100% (inactive) and 122% (inactive) in the experiment on EKVX NSCLC; 120% (inactive) and 116% (inactive) in the experiment with SN12C renal. The growth is 80.1% (inactive) and 87.6% (inactive) in the experiment on UO-31 renal; 97.9% (inactive) and 103% (inactive) in the experiment with TK-10 renal; 106% (inactive) and 105% (inactive) in the experiment on ACHN renal; 93.4% (inactive) and 126% (inactive) in the experiment with CAKI-1 renal; 106% (inactive) and 96.9% (inactive) in the experiment on A498 renal; -24% (active) and 92.5% (inactive) with CCRF-CEM leukemia. In the experiment on MOLT-4 leukemia, the growth was 96.5% (inactive) and 92.6% (inactive).

As for `Cc1cc(-c2ccc(NS(=O)(=O)c3ccccc3)c(C)c2)ccc1NS(=O)(=O)c1ccccc1`, the growth with HCT-15 colon was 84.8% (inactive) and 84.9% (inactive); with HT29 colon it was 74.2% (inactive) and 99.7% (inactive); with SNB-75 CNS it was 72.6% (inactive) and 105% (inactive); in the experiment on U251 CNS, 94% (inactive) and 95.2% (inactive); with PC-3 prostate, 63.1% (inactive) and 78.7% (inactive); in the experiment with SK-MEL-5 melanoma, 87.2% (inactive). Moreover, the growth in the experiment on UACC-62 melanoma was 55.8% (inactive) and 63.5% (inactive); in the experiment with LOX IMVI melanoma, 84% (inactive) and 75% (inactive); with SK-MEL-2 melanoma, 85% (inactive) and 102% (inactive); in the experiment on EKVX NSCLC, 61.5% (inactive) and 73.6% (inactive); in the experiment with SN12C renal it was 94.7% (inactive) and 98.4% (inactive); in the experiment with UO-31 renal, 66.7% (inactive) and 108% (inactive). Besides, the growth with TK-10 renal was 83.4% (inactive) and 109% (inactive); in the experiment on ACHN renal, 81.2% (inactive) and 96.7% (inactive); in the experiment with CAKI-1 renal it was 61.3% (inactive) and 98.8% (inactive); in the experiment on A498 renal, 90.8% (inactive) and 89.8% (inactive); in the experiment on CCRF-CEM leukemia, 80.5% (inactive) and 86.6% (inactive); with MOLT-4 leukemia it was 41% (inactive) and 56.3% (inactive).

With `ClC/C=C/CSc1ncnc2nc[nH]c12`, the growth with HCT-15 colon was 104% (inactive) and 99.7% (inactive); in the experiment on HT29 colon it was 98.4% (inactive) and 95.2% (inactive); in the experiment on SNB-75 CNS it was 108% (inactive) and 92.7% (inactive); in the experiment with U251 CNS, 96.7% (inactive) and 102% (inactive); in the experiment with PC-3 prostate it was 100% (inactive) and 98.1% (inactive); in the experiment on SK-MEL-5 melanoma, 100% (inactive) and 112% (inactive). The growth in the experiment with LOX IMVI melanoma is 98.7% (inactive) and 97.3% (inactive); in the experiment on SK-MEL-28 melanoma it was 111% (inactive) and 101% (inactive); in the experiment with SK-MEL-2 melanoma, 5.9% (active) and 112% (inactive); with EKVX NSCLC, 105% (inactive) and 104% (inactive); in the experiment with SN12C renal, 105% (inactive) and 100% (inactive); in the experiment on UO-31 renal, 85.9% (inactive) and 87.1% (inactive). Further, the growth in the experiment on TK-10 renal was 108% (inactive); in the experiment on ACHN renal, 103% (inactive) and 99.2% (inactive); in the experiment on A498 renal, 91.4% (inactive) and 117% (inactive); in the experiment on CCRF-CEM leukemia, 90.7% (inactive); in the experiment with MOLT-4 leukemia, 93.7% (inactive) and 85.3% (inactive).
